Source: PubChem BioAssay AID504333 (National Center for Advancing Translational Sciences (NCATS), 2011)
Screen size: about 360,000 compounds; about 16,000 (4.4%) were called active. A call without a number means that no potency is given here. Another 9% or so got no clear call; they are omitted. Calls come from the whole dose curve; as a rule, active = well fitted inhibition curve with a large enough effect; inconclusive = small, poorly fitted or top-dose-only effect; inactive = no such curve, though single readings can be large or run the other way. For the sample, actives were picked, then their nearest neighbours and some compounds at random.

Each compound was assayed against Bromodomain adjacent to zinc finger domain protein 2B (Homo sapiens) (UniProt Q9UIF8) (assay: qHTS Assay for Inhibitors of BAZ2B). Conditions: AlphaScreen BAZ2B-H3K14Ac peptide displacement; series mostly up to 114 µM.
Method in brief: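 AlphaScreen luminescence quantifies BAZ2B engagement of H3K14Ac peptide; the protein and biotinylated peptide are both at 50 nM final, buffer PBS pH 7.4 with 0.01% Tween-20, all steps at room temperature.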
Note: nearly all actives have a fitted effect of over 60% in size.
Potency is the fitted concentration of half-maximal effect.

Sequence of Bromodomain adjacent to zinc finger domain protein 2B (Homo sapiens) (Q9UIF8 whole entry, looked up, the tested form may be a part): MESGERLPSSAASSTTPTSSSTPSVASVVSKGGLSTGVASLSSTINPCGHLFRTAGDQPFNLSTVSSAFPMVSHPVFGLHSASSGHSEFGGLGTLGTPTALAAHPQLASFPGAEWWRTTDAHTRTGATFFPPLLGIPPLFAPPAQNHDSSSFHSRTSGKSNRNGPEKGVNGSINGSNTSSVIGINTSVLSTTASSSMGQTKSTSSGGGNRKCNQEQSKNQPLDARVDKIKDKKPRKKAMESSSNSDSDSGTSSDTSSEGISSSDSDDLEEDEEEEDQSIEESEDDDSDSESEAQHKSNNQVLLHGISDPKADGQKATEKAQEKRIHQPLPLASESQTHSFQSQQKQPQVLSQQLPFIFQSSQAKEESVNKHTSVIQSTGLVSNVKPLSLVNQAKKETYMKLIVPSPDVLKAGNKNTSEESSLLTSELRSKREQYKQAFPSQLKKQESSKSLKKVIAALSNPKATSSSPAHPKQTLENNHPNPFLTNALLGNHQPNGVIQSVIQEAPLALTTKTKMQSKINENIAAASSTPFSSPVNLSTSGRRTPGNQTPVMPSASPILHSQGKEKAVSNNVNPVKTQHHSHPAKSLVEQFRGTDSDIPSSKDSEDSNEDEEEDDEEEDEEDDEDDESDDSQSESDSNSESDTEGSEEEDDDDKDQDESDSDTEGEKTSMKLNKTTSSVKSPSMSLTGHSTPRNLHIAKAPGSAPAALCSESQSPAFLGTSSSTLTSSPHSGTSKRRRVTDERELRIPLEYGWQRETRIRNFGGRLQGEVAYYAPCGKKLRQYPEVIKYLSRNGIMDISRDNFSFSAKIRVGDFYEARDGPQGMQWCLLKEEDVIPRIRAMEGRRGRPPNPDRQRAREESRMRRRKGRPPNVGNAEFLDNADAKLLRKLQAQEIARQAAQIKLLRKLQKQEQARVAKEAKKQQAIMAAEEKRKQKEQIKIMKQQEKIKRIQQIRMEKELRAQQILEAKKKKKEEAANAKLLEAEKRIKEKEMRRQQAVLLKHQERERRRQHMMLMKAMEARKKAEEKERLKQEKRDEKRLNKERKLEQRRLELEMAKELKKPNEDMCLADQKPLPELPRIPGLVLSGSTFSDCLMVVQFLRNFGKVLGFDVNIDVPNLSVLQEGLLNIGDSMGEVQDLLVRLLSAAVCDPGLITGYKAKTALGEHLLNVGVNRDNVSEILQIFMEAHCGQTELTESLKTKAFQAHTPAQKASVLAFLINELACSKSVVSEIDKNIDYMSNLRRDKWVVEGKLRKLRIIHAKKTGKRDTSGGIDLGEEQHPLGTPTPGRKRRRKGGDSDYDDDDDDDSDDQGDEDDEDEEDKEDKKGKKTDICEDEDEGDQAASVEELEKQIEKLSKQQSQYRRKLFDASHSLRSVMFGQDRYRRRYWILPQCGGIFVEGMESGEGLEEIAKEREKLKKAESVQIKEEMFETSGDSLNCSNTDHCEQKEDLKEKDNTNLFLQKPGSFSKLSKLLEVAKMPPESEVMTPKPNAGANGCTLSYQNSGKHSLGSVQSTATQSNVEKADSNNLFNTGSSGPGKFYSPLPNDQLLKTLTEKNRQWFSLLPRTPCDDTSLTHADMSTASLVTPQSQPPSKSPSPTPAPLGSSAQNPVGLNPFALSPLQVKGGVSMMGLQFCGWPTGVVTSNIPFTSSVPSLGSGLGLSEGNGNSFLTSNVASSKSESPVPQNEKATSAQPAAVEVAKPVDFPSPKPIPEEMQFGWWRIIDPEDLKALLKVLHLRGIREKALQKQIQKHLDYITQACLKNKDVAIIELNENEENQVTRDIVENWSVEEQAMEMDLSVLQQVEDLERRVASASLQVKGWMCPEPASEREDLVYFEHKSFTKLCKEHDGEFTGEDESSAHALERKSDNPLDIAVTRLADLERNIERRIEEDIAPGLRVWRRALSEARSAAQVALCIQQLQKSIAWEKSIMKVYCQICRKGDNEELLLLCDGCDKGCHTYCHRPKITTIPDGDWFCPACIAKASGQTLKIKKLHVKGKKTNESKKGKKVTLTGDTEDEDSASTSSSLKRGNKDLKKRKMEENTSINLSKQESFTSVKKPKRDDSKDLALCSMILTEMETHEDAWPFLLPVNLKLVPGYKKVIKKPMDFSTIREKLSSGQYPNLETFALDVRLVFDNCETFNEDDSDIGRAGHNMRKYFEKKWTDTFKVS

Structure (SMILES) | Potency
NS(=O)(=O)c1ccc(CNC(=O)c2cnccn2)cc1 | inactive
Cc1ccn2c(=O)nc(SCC(=O)NCc3ccc(F)cc3)nc2c1 | inactive
O=C(N/N=C/c1ccccn1)c1cccc(NC(=O)c2ccc(Cl)cc2)c1 | inactive
COc1ccc(C2=CC(c3ccccc3Cl)n3nc(-c4ccc(Cl)cc4)nc3N2)cc1 (stereo unspecified) | inactive
Cc1ccc(C(=O)OCc2nc(N)nc(Nc3ccccc3C)n2)cc1 | inactive
Cc1c(C(=O)NCc2ccccc2Br)oc2ccc3c(c12)C(=O)CC(C)(C)O3 | inactive
Cc1csc(NC(=O)CN2CCCCCC2)n1 | 50.1 µM (active)
Cn1c(C(=O)N2CCCC(C(=O)NCc3ccccc3)C2)cc2sccc21 (stereo unspecified) | inactive
O=C(Nc1ccc(NC(=O)c2ccccc2F)cc1)c1ccccc1F | inactive
CCN1C(=S)N[C@@H](c2cccc(C(F)(F)F)c2)C(C(=O)OC)=C1C | 50.1 µM (active)
COc1cccc(NC(=O)C2CCN(c3cc(C)nc4c(-c5ccc(Cl)cc5)c(C)nn34)CC2)c1 | inactive
Cc1cccc(NC(=O)CSc2nc3c([nH]c4ccccc43)c(=O)n2-c2cc(C)cc(C)c2)c1 | inactive
CS(=O)(=O)N(CC(=O)N1CCN(Cc2ccccc2)CC1)c1ccc2c(c1)OCCO2 | inactive
O=S(=O)(c1ccc(F)cc1)N1CCN(Cc2ccccc2C(F)(F)F)CC1 | 28.2 µM (active)
CC(C)(C)n1c(=O)[nH]c2c(c1=O)CCC2 | inactive
O=S(=O)(N/N=C\c1cccn1-c1ccccc1)c1ccc2ccccc2c1 | 35.5 µM (active)
CN(C(=O)COC(=O)c1cc(-c2ccco2)nc2ccccc12)C1CCS(=O)(=O)C1 (stereo unspecified) | 39.8 µM (active)
Cc1ccc(Cl)cc1N1CCN(C(=O)CN2C(=O)COc3ccc(S(=O)(=O)N4CCOCC4)cc32)CC1 | inactive
CCc1ccc(N(CC)C(=O)CCn2cnc3onc(-c4ccc(F)cc4)c3c2=O)cc1 | inactive
Cc1ccc(S(=O)(=O)N(Cc2nc(-c3ccc(Cl)cc3)no2)C2CCCCC2)cc1 | inactive
CC(=O)NCC(=O)N1CCCC(C(=O)c2ccc3c4c(cccc24)CC3)C1 (stereo unspecified) | inactive
O=C(NC(=S)Nc1cc(C(F)(F)F)ccc1N1CCOCC1)c1ccc(-c2cccc(Cl)c2)o1 | inactive
O=C(Cc1ccccc1)NC(=S)Nc1ccc(N2CCCCC2)cc1 | 12.6 µM (active)
Oc1ccc(Br)cc1/C=N/Nc1ccccn1 | 31.6 µM (active)
COCCNc1ncnc2c1c(-c1ccccc1)cn2-c1ccc(C)c(Cl)c1 | inactive
COc1cc2c3c(c1)/C(=C1/SC(=S)NC1=O)C(=O)N3C(C)(C)C=C2C | 44.7 µM (active)

Structure (SMILES) | Potency
O=S1(=O)CCN(Cc2ccccc2Cl)CC1 | inactive
CCOc1ccccc1NC(=O)CSc1ncc(S(=O)(=O)c2ccc(C(C)(C)C)cc2)c(=O)[nH]1 | inactive
Cc1nc(Nc2ccc3c(c2)OCCO3)c2nnn(Cc3ccccc3Cl)c2n1 | inactive
O=C(NCCCn1ccnc1)c1cc(Br)c(Br)s1 | inactive
N/C(=N\OC(=O)Cc1ccccc1[N+](=O)[O-])c1ccc(Br)cc1 | inactive
Cc1cc(C)nc(N/N=C/c2c(CO)cnc(C)c2O)n1 | 79.4 µM (active)
C/C(=N\NC(=S)Nc1ccc(C)cc1)c1cc2ccccc2o1 | 56.2 µM (active)
CCOC(=O)c1c(NC(=O)COc2cc(C)ccc2C(C)C)sc(C)c1C | inactive
COc1ccccc1NC(=O)Cn1cnc2ccc(S(=O)(=O)N3CCC(C)CC3)cc2c1=O | inactive
C/C(=N\NC(=O)Cc1ccc(Br)cc1)c1cccnc1 | inactive
O=C(CSc1nnc(-c2ccncc2)n1-c1ccccc1)Nc1ccc(Cl)c(Cl)c1 | inactive
COc1ccc(/C=C2\SC(=S)N(CC(=O)NNC(=O)c3ccncc3)C2=O)cc1 | inactive
CC1Cc2ccccc2N1CC(=O)Nc1ccc(S(N)(=O)=O)cc1 (stereo unspecified) | 79.4 µM (active)
COCc1ccc(CN2CCC(Oc3ccc(C(=O)NCc4ccccn4)cc3)CC2)o1 | inactive
Cc1ccc(C2=N/C(=C\c3ccc(OS(=O)(=O)c4ccc(C)cc4)cc3)C(=O)O2)cc1 | inactive
CCc1ccccc1N1C(=O)CN(S(=O)(=O)CC)CC1(C)C(=O)NC1CCCCC1 (stereo unspecified) | inactive
COc1ccc(CNC(=O)CSc2n[nH]c(-c3ccc(F)cc3)n2)cc1 | inactive
O=C(CCCCCN1C(=O)c2cccc3cccc(c23)C1=O)NCc1ccco1 | inactive
Cc1n[nH]c(=O)nc1N/N=C/c1cccs1 | 17.8 µM (active)
O=C(Nc1ccc(F)cc1F)c1cnn(-c2ccc(F)cc2)c1-n1cccc1 | inactive
NS(=O)(=O)c1cccc(NC(=O)CN2CCCc3ccccc32)c1 | inactive
CC(CNC(=O)c1nnc(Cc2cccc(F)c2)o1)c1ccccc1 (stereo unspecified) | inactive
COc1cc2ccccc2cc1C(=O)Nc1nc(C)c(C(C)=O)s1 | inactive
COc1ccc(OCc2ccc(-c3nc4ccccc4c(=O)n3N)o2)cc1 | inactive
CCCc1cc(=O)n2[nH]c(NCc3ccc(CC)cc3)nc2n1 | inactive
CCN1CCN(Cc2c(O)ccc3oc(C)c(C(=O)Nc4ccc(C)cc4C)c23)CC1 | inactive

Structure (SMILES) | Potency
O=C(CC1Oc2ccc(Cl)cc2NC1=O)NCc1ccccc1 (stereo unspecified) | inactive
CCC(CC)C(=O)N1CCN(c2cccc(C)c2C)CC1 | inactive
COC(=O)C1=C(C)NC(=O)CC1c1ccccc1OC (stereo unspecified) | inactive
O=C1CN(C(=O)Nc2ccccc2C(F)(F)F)C(c2ccccc2)c2c(sc3c2CCCC3)N1 (stereo unspecified) | inactive
COc1cc(OC)cc(C(=O)OCC(=O)Nc2ccc(F)cc2F)c1 | inactive
Cc1c(-c2nc(-c3ccc4c(c3)OCO4)no2)nnn1-c1ccc(Br)cc1F | inactive
O=C(Nc1nnc(C2CC(=O)N(c3ccc(Cl)cc3)C2)s1)c1ccco1 (stereo unspecified) | inactive
CCCn1ccc2c(OCC(=O)NCc3ccc(F)cc3)cccc2c1=O | inactive
Cc1cccc(NC(=O)CSc2nc(-c3ccco3)cc(C(F)(F)F)n2)c1C | inactive
CCOc1c(OC)cc(C2C(C#N)=C(N)Oc3n[nH]c(-c4ccncc4)c32)cc1OC (stereo unspecified) | inactive
COC(=O)c1ccc(NC(=O)c2cc(S(=O)(=O)N3CCC(C)CC3)cn2C)cc1 | inactive
CCOC(=O)c1c(NC(=O)c2ccc(S(=O)(=O)N3CCCC(C)C3)cc2)sc2c1CCN(C(C)C)C2 (stereo unspecified) | inactive
Cn1c(=O)sc2cc(NS(=O)(=O)c3ccc(C(C)(C)C)cc3)ccc21 | inactive
CCN(CC)c1ccc(NC(=O)CN2C(=O)c3cccnc3Oc3ccc(Cl)cc32)c(C)c1 | inactive
COc1cc(/C=C2/C(=O)NN(c3cccc(Cl)c3)C2=O)cc(Br)c1O | 39.8 µM (active)
Cc1c(-c2nsc(NC(=O)c3cccc(Cl)c3)n2)nnn1-c1ccccc1C(F)(F)F | inactive
Cc1nc2nc(NCc3cccc(Br)c3)[nH]n2c(=O)c1Cc1ccccc1 | inactive
O=[N+]([O-])c1ccc(N/N=C2/CCCCC2c2ccccn2)c([N+](=O)[O-])c1 (stereo unspecified) | 31.6 µM (active)
O=C(CCS(=O)(=O)c1ccc(Br)cc1)NCCc1ccc(Cl)cc1 | 50.1 µM (active)
CCCN(CCC)S(=O)(=O)c1ccc(C(=O)Nc2sc3c(c2C(=O)OC)CCN(CC)C3)cc1 | inactive
COc1ccccc1N1CCN(C(=O)C2CCN(S(=O)(=O)c3c(C)noc3/C=C/c3ccc(C)cc3)CC2)CC1 | inactive
CC(=O)c1ccc(NC(=O)c2nc(-c3ccc(C)cc3)n3c2CCCCC3)cc1 | inactive
O=C(NCc1cccnc1)c1cn(-c2ccccc2)nc1-c1cccs1 | inactive
O=C(COc1ccc(Cl)cc1)N(Cc1ccco1)Cc1ccco1 | inactive
Cc1ccc(Cl)cc1NC(=O)CCC(=O)N1CC(C)Sc2ccccc21 (stereo unspecified) | inactive
COc1cc(C2c3c(oc4ccccc4c3=O)C(=O)N2c2nc(C)c(C)s2)ccc1O (stereo unspecified) | inactive

Structure (SMILES) | Potency
CCN(C(=O)Cn1cc(S(=O)(=O)N2CCN(c3ccccc3F)CC2)c2ccccc2c1=O)c1ccc(C)c(C)c1 | inactive
Oc1ccc(CNc2ccccc2O)cc1 | 44.7 µM (active)
CCc1ccc(S(=O)(=O)n2ccnc2)cc1 | inactive
O=C(CSc1ncn[nH]1)NCc1ccc2c(c1)OCO2 | inactive
OC(COCc1ccco1)CN1CCN(c2ccccc2)CC1 (stereo unspecified) | 89.1 µM (active)
COCc1ccc(C(=O)N2CCc3c([nH]c4ccccc34)C2c2ccccn2)s1 (stereo unspecified) | 35.5 µM (active)
O=C(CC(c1cccs1)N1Cc2ccccc2C1=O)Nc1ccc(F)c(F)c1 (stereo unspecified) | inactive
CCOC(=O)Cn1c(=O)n(-c2ccccc2OC)c2nc(-c3cccc(F)c3)nc(C(N)=O)c21 | inactive
COc1ccc(-c2noc(CSc3nnc(-c4ccccc4)n3-c3ccc(F)cc3)n2)c(OC)c1 | inactive
O/N=C1\CC2(Cc3nonc31)OCCO2 | inactive
Cc1c(-c2cccc(NC(=O)C(C)(C)C)c2)nc2ncccn12 | inactive
CCCC(=O)C1=C(N(C)c2ccccc2)CC(C)(C)C(C(=O)OC)C1=O (stereo unspecified) | inactive
O=C(CSc1oc(-c2ccccc2)nc1S(=O)(=O)c1ccc(Br)cc1)NC1CCCCC1 | inactive
COc1ccc(S(=O)(=O)N2CCCCC2)cc1C(=O)NC1CCS(=O)(=O)C1 (stereo unspecified) | inactive
CC1CC(=S)Nc2ccccc2N1Cc1ccccc1 (stereo unspecified) | 39.8 µM (active)
O=C(CCc1ccccc1)NCc1ccc2c(c1)CCN2C(=O)c1ccccc1 | inactive
COc1ccc(C2=NC3(CCCCC3)N(CC(=O)Nc3ccc(C(C)C)cc3)C2=O)cc1 | inactive
C/C(CC(=O)Nc1ccc(N(C)C)cc1)=N\NC(=O)c1ccccc1F | inactive
Cc1ccc(OCCSc2nc(-c3cccs3)nc3cc(=O)[nH]n23)cc1Cl | 50.1 µM (active)
COc1ccc(C2C=C(c3ccc(Br)cc3)Nc3nc(NS(C)(=O)=O)nn32)cc1 (stereo unspecified) | inactive
CC(C)c1ccc(NC(=O)c2ccc(Cn3nc(N4CCN(c5ccccc5)CC4)ccc3=O)o2)cc1 | 39.8 µM (active)
CC(=O)c1c(C)n(-c2ccc(N(C)C)cc2)c2ccc(OCC(N)=O)cc12 | 50.1 µM (active)
COc1cccc(C2C(C(=O)Nc3ccc(C)cc3C)=C(C)Nc3c(C(=O)Nc4ccccc4)cnn32)c1 (stereo unspecified) | inactive
